A selection: hits, their analogues and other compounds. The true share with any hit is near 5.3%.
JMJD2A Tudor: inhibitors of human JMJD2A Tudor domain; Potency, µM (titrated, usually from 114 µM), most hits filed as inhibitors; AlphaScreen JMJD2A-Tudor / H3K4me3 peptide binding; O75164; hit rate 4.4% among 390,000; also: nearly all actives have a fitted effect of over 50% in size
Six1-Eya2 inh: Six1/Eya2 interaction inhibition | activity change, % (concentration not given with the values) | AlphaScreen GST-Six1/His-Eya2 binding, biochemical; hits give low values | Q15475+O00167 | AID 651725 | hit rate 0.56% among 360,000; in the data active = activity change below about -65%; inconclusive = mostly about -30% to -63%
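AlphaScreen with GST-Six1 and His-Eya2 (5X mix: 250 nM and 500 nM), glutathione donor and nickel acceptor beads; buffer 50 mM Tris pH 8.0, 300 mM NaCl, 1 mM TCEP; 1 h at 37 C in the dark.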
HP1b binding inh: HP1-beta chromodomain-methylated histone interaction inhibition; AlphaScreen HP1-beta / biotin-H3K9me3 peptide binding; Potency, µM (top dose mostly 114 µM), most hits filed as inhibitors; hit rate 0.56% among 390,000; AID 540317; also: nearly all actives have a fitted effect of over 70% in size
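Compound inhibition of the preformed complex between 50 nM HP1-beta and 50 nM biotinylated H3K9me3 peptide was read by AlphaScreen. Buffer was PBS pH 7.4 with 0.01% Tween-20. Incubations ran 30 min at room temperature, with 10 ug/mL donor/acceptor beads.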
BAZ2B inh: blocks human BAZ2B. Q9UIF8. AlphaScreen BAZ2B-H3K14Ac peptide displacement. Potency, µM (highest dose often 114 µM), most hits filed as inhibitors. hit rate 4.4% among 360,000. AID 504333; also: nearly all actives have a fitted effect of over 60% in size
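BAZ2B (50 nM) with biotin-H3(5-23)K14Ac peptide (50 nM) in PBS pH 7.4, 0.01% Tween-20, preformed 30 min, then compound 30 min at room temperature; top concentration 110uM. AlphaScreen streptavidin donor/nickel chelate acceptor beads (10 ug/mL final), 20 min dark, signal read.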
CtBP-E1A inh: inhibitors of CtBP/E1A interaction; AID 651724; AlphaScreen GST-E1A/His-CtBP binding, 1536-well; hits give low values; hit rate 0.49% among 340,000; activity change, % (concentration not given with the values); in the data active = activity change below about -65%; inconclusive = mostly about -30% to -63%
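Homogeneous bead-based format: GST-tagged E1A captured on glutathione donor beads, His-tagged CtBP on nickel acceptor beads; compounds precede bead addition by 2 h at 37 °C.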
TDP1 inh: inhibitors of human tyrosyl-DNA phosphodiesterase TDP1; Q9NUW8; recombinant TDP1, AlphaScreen DNA substrate cleavage; Potency, µM (highest dose often 130 µM), usual class: inhibitors; hit rate 0.28% among 350,000; also: nearly all actives have a fitted effect of over 40% in size
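Here, a 5' biotin and 3' phosphotyrosine-FITC DNA oligonucleotide reports Tdp1 activity: intact substrate bridges AlphaScreen beads, while cleavage leaves a 3' phosphate and drops signal. All incubations at room temperature.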
A number is an active result; i = inactive; ? = inconclusive; nt = no result given; [ ] = another dose, or the depositor's remark. Unless noted, calls follow the shape of the dose curve; as a rule, active = well fitted inhibition curve with a large enough effect; inconclusive = small, poorly fitted or top-dose-only effect; inactive = no such curve, though single readings can be large or run the other way.

SMILES	JMJD2A Tudor	Six1-Eya2 inh	HP1b binding inh	BAZ2B inh	CtBP-E1A inh	TDP1 inh
O=C(NCc1n[nH]c(=S)n1-c1ccc(F)cc1)c1ccc(S(=O)(=O)N2CCOCC2)cc1	13µM	i	i	i	nt	i
O=C(c1ccccc1)c1ccc2nc(N3CCN(c4ccc(F)cc4)CC3)c3nncn3c2c1	i	nt	i	i	nt	i[12.3 µM]
C=CCn1c(O)c(N=NC(=O)OC(C)(C)C)c2ccccc21	i	i	i	i	i	i
C(=N\n1cnnc1)/c1cccs1	i	i	i	i	i	i
Clc1cccc(-c2ccc(C3Nc4cccc5cccc(c45)N3)o2)c1	40µM	nt	?	nt	nt	i
O=C(N/N=C/c1cccc([N+](=O)[O-])c1)c1cc2ccccc2o1	i	i	i	?	i	i
CCOc1ccc(-c2c(C(=O)N/N=C/c3cccnc3)nnn2-c2nonc2N)cc1	i	i	i	?	nt	50µM
CCN1CCC(N(Cc2cccc(OC)c2)C(=O)Nc2ccc(C)cc2Cl)CC1	i	nt	i	i	nt	i
COc1cccc(CNc2ccc3[nH]c(=O)[nH]c3c2)c1OCc1ccc(F)cc1	40µM	?	?	45µM	i	nt
CCC(C)c1ccccc1OCCOCCN1CCCC1 (stereo not drawn)	2.5µM	i	?	?	i	i
O=C(/C=C\c1ccccc1)Oc1cccc2cccnc12	i	-67	i	40µM	nt	i
CCN1CCN(CC(=O)Nc2cc(S(=O)(=O)N3CCCCC3)ccc2Cl)CC1	22.4µM	i	?	nt	i	i
c1ccc(CN2CCN(c3nc(NCc4ccco4)c4ccccc4n3)CC2)cc1	?	i	i	50.1µM	?	i
O=C(NCC(c1cccnc1)N1CCc2ccccc2C1)C(=O)Nc1ccc(F)cc1F (stereo not drawn)	i	nt	i	?	nt	i
O=c1c2cc(N3CCOCC3)ccc2[nH]c(=S)n1Cc1ccco1	50.1µM	i	i	?	i	i
CCOC(=O)c1c2c3c(c(Cl)ccc3[nH]c1=O)C(=O)c1ccccc1-2	i	-76.4	i	31.6µM	-89.1	nt
CNC(=S)N(CCc1c(C)[nH]c2ccc(C)cc12)Cc1ccco1	?	i	i	50µM	i	i
CN(C[C@H](Cc1ccccc1)N(C[C@H](Cc1cccc2ccccc12)N(CCc1ccccc1)N=O)N=O)N=O	?	i	i	71µM	i	nt
CSc1ccc2c(c1)N(CCC1CCCCN1C)c1ccccc1S2 (stereo not drawn)	50µM	?	?	32µM	?	i
COc1ccc(Cc2nnc(NCCO)[nH]c2=O)cc1	i	i	i	i	i	i
COc1ccc(-n2ccn(Cc3ccc(C)cc3)c(=O)c2=O)cc1OC	i	nt	i	i	nt	i
Cc1ccc2oc(-c3ccc(C)c(NC(=O)c4ccc(-c5ccccc5[N+](=O)[O-])o4)c3)nc2c1	i	nt	i	i	nt	i
CC(Oc1ccccc1)C(=O)Nc1nnc2n1CCS2 (stereo not drawn)	28µM	nt	i	20µM	nt	i
COc1ccc(C2=C(C(C)=O)Sc3nnc(-c4ccc(C)cc4)n3N2C(C)=O)cc1OC	i	nt	i	i	nt	i
COc1ccc(N=Nc2ccc3ccccc3c2)c(O)c1	10µM	?	3.2µM	5.6µM	nt	nt
SMILES	JMJD2A Tudor	Six1-Eya2 inh	HP1b binding inh	BAZ2B inh	CtBP-E1A inh	TDP1 inh
COCCn1c(C)c(C)c2c(NCCc3ccccc3)ncnc21	18µM	i	?	28µM	nt	nt
C/C(=N/OC(=O)c1ccc(C)cc1)c1ccc(N2C(=O)C3CCCCC3C2=O)cc1 (stereo not drawn)	40µM	i	i	i	i	i
O=S1(=O)N=C(Nc2nncs2)c2ccccc21	?	i	i	56µM	i	i
Cc1ccc(C(=O)NCc2ccco2)cc1	i	i	i	i	i	3.16µM
O=C(Nc1ccccc1C(=O)Nc1ccccc1C(=O)O)c1ccccc1	i	-81	i	i	-67	nt
Cc1cccc(OCCN2CCOCC2)c1C	i	i	i	i	i	i
COc1ccc(C2=NN(CC(=O)NCCCN(C)c3ccccc3)C(=O)CC2)cc1	?	nt	i	?	nt	i
O=S1(=O)N=C(Oc2ccc(-c3ccccc3)cc2)c2ccccc21	?	nt	nt	nt	nt	i
Cc1c(Cl)cccc1Nc1n[nH]c(=S)s1	11µM	i	50µM	nt	i	nt
CC(C)c1cccc(OCCN2CCCC2)c1	35µM	i	?	?	i	i
Cc1oc(-c2ccc(C(=O)N(C)Cc3ccccc3)cc2)nc1CN1CCc2ccccc21	28µM	nt	i	25µM	nt	i
COc1cc(/C=N\Nc2nc(-c3ccc(C)cc3)c(NC(C)=O)s2)ccc1O	i[11.4 µM]	i	28µM	40µM	?	nt
COc1ccc(-c2nc(SCC(=O)NCCc3ccc(OC)c(OC)c3)n[nH]2)cc1	i	nt	i	i	nt	i
O=c1[nH]c2ccccc2c(O)c1-[n+]1ccccc1	i	i	i	i	i	i
COc1ccc(NC(=O)CSc2nc(-c3cccs3)cc(C(F)(F)F)n2)cc1OC	i	nt	i	i	nt	i
CCN(CC)c1ccc(C=NNc2ccc([N+](=O)[O-])cn2)cc1	i	i	i	nt	i	nt
COc1ccc(NC(=O)C2(c3cccs3)CCOCC2)cc1	i[11.4 µM]	i	i	i	i	i
COc1ccc([N+](=O)[O-])cc1C(=O)Nc1ccc(Cc2ccncc2)cc1	i	i	i	i	i	i
Cc1ccc(C(=O)O)cc1-c1ccc(/C=C2/NC(=O)N(c3ccccc3)C2=O)o1	50µM	-74	?	32µM	i	1.6µM
CC1CN(C(=O)N2CCC(C(=O)NCCCc3ccccc3)CC2)c2cc(Cl)ccc2O1 (stereo not drawn)	i	nt	i	?	nt	i
O=C(N/N=C1/C[C@@H](O)[C@@H](O)[C@@H]2[C@@H]3C(=O)N(C4CCCCC4)C(=O)[C@H]3CC[C@@H]12)OCc1ccccc1	nt	nt	nt	nt	nt	i[21 µM]
CN(C)S(=O)(=O)c1cccc(N=c2scc(-c3ccc4c(c3)NC(=O)CO4)n2CC2CCCO2)c1 (stereo not drawn)	?	?	?	50µM	i	i
Cc1cc2nc(C)c(=O)n(C)c2cc1C	35.5µM	i	i	i	i	i
CO[C@H]1COC(=O)C/C=C\[C@@H](C)COC(=O)[C@@H](CCSC)NC(=O)C/C=C\[C@@H]1C	nt	nt	nt	nt	nt	i[21 µM]
COc1cc(NC(=O)CN2C(=O)C(c3ccc(Cl)cc3)=NC23CCCCC3)cc(OC)c1	i	nt	i	i	nt	i
CN1CCN(CCOc2cccc(Cl)c2)CC1	?	i	i	?	i	i
CC(NC(=O)NCCCn1ccnc1)(C(F)(F)F)C(F)(F)F	i	i	i	i	i	i
C=CCNC(=O)CN1CCN(Cc2ccc3c(c2)OCO3)CC1	i	i	i	i	i	nt

High-throughput results deposited in PubChem BioAssay by National Center for Advancing Translational Sciences (NCATS).
